# Compound activity from PubChem.
# KB-V1 cytotox = kills drug-selected multidrug resistant KB-V1 cells; Potency, µM (doses to about 46.1 µM), hits mostly cytotoxic; KB-V1 MDR cells viability, CellTiter-Glo, 72 h; hit rate 3.4% among 400,000; note: % is set by controls: 0 for no effect and ±100 for the full control effect; nearly all actives have a fitted effect of over 60% in size
#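 Luminescent ATP read-out (CellTiter-Glo, 10 min) measures survival of drug-selected KB-V1 MDR cells after 72 h, 37 degrees C compound exposure. Medium: phenol-red-free DMEM, 10% FBS. Values from fitted concentration-response curves.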
# KB-3-1 cytotox = KB-3-1 parental cell cytotoxicity. KB-3-1 viability, CellTiter-Glo ATP luminescence, 72 h. Potency, µM (top dose mostly 46.1 µM), hits mostly cytotoxic. hit rate 1.4% among 400,000. AID 1347075; note: % is set by controls: 0 for no effect and ±100 for the full control effect; nearly all actives have a fitted effect of over 60% in size
#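 Parental KB-3-1 viability, qHTS format: 72 h compound exposure, 37 °C; CellTiter-Glo; media-only wells and DMSO plates as controls; concentration-effect fits on corrected data.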
# MCF10A rerep = induces DNA re-replication in MCF 10a normal breast cells | MCF 10A DNA re-replication, Hoechst nuclear intensity, 48 h | Potency, µM (highest dose often 46.1 µM), inactives show at the highest dose activity, positive = re-replication, most hits filed as activators | hit rate 2.9% among 350,000 | AID 624296; note: % of control where 0% means no effect; nearly all actives have a fitted effect of over 50% in size
# HT1080-NT tox = kills 2HG-producing HT-1080-NT fibrosarcoma cells. Potency, µM (series often up to 46.1 µM), without a hit: top-dose activity, negative = less viability, most hits filed as cytotoxic. hit rate 1.6% among 360,000. HT-1080-NT fibrosarcoma viability, CellTiter-Glo ATP luminescence, 48 h;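 note: NT is the 2HG producing partner of a matched IDH1 knockdown line; 0% = DMSO-treated cells and -100% = media-only wells without cells; nearly all actives have a fitted effect of over 55% in size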
#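 HT-1080-NT; 750 cells/well; 5% FBS RPMI; 48 h compound, 37 degrees C; CellTiter-Glo luminescence; curve fitting and curve-class assignment.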
# SW480 rereplic = DNA re-replication induction in SW480 cells. Potency, µM (top dose mostly 46.1 µM), without a hit: at the highest dose re-replication activation, usual class: activators. hit rate 1.8% among 340,000. AID 624297. SW480 DNA re-replication, Hoechst DNA content imaging, 48 h; note: % of control where 0% means no effect; nearly all actives have a fitted effect of over 55% in size
#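 Image-based read-out: total Hoechst fluorescence of nuclei (405 nm excitation, 500-530 nm emission), with hits raising the fraction of high-intensity nuclei. SW480 colon cells incubated 48 hr with compounds at 37 C.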
# HT1080 IDH1KD tx = toxicity to HT-1080 IDH1 knockdown cells (counter line) | Potency, µM (top dose mostly 46.1 µM), without a hit: at the highest dose activity, negative = toxicity, usual class: cytotoxic | hit rate 2% among 360,000 | HT-1080 IDH1 knockdown viability, ATP luminescence, 48 h;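 note: 0% = DMSO wells and -100% = cell-free medium wells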
#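 IDH1KD HT-1080 cells, 750/well, RPMI + 5% FBS; compound pinned after 2 h settling; 48 h, 37 °C; CellTiter-Glo luminescence; % activity normalised to DMSO and no-cell wells; curves fitted, classed by r2 and efficacy.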
# Numbers without * were called inactive; i = inactive; ? = inconclusive; . = no result shown; [ ] = dose if it differs, or a comment. Sampled rows, rich in hits. Any-hit rate of the full collection: about 7.9%. Calls come from the whole dose curve; as a rule, active = well fitted curve in the direction sought with a large enough effect; inconclusive = small, poorly fitted or top-dose-only effect, or another doubt; inactive = no such curve, though single readings can be large; an effect the other way counts as inactive or inconclusive. Potency is the fitted concentration of half-maximal effect.
SMILES,KB-V1 cytotox,KB-3-1 cytotox,MCF10A rerep,HT1080-NT tox,SW480 rereplic,HT1080 IDH1KD tx
CC1CCCC(NC(=O)CNC(=S)N(Cc2ccccc2)Cc2cccs2)C1C (configuration not stated),?,i,13µM*,?,?,?
Cc1c(Cl)cccc1NC(=O)Cn1c(=O)cc(C)c2c(C)nn(-c3cccc(F)c3)c21,i,i,.,.,.,.
CCOC(=O)C1=CCN(S(=O)(=O)c2ccccc2Cl)C1c1ccccc1 (configuration not stated),i,i,.,-11%,.,-15%
Cc1cccc(-n2c(N)c(C(=O)NCCN3CCOCC3)c3nc4ccccc4nc32)c1,i,i,21µM*,?,?,?
COc1cccc(-c2cccc(-c3nc(C(=O)NCc4ccc5c(c4)OCO5)cc4c3[C@H](CCO)N(S(=O)C(C)(C)C)C4)c2)c1 (some centres not stated),i,i,.,?,.,?
Cc1ccc(N(CC(O)CON=C2c3ccccc3-c3ccccc32)S(C)(=O)=O)cc1 (configuration not stated),23µM*,i,5%,?,14%,?
CCOc1ccc(N(Cc2ccc(OC)cc2)C(=O)c2ccco2)cc1,?,i,18%,?,18%,?
COc1cccc(C(=O)Nc2nc3ccc(S(=O)(=O)N4CCCC4)cc3s2)c1,?,13µM*,.,.,.,.
CC1C/C(=C/c2ccccn2)C(=O)/C(=C/c2ccccn2)C1 (configuration not stated),i,?,2.3µM*,0.65µM*,0.29µM*,0.58µM*
O=C(CCN1CCOCC1)c1ccc(Br)cc1,i,i,9.2µM*,?,?,26µM*
CCOc1ccc(/C=N/NC(=O)c2ccc(F)cc2)cc1CN1CC2CC(C1)c1cccc(=O)n1C2 (configuration not stated),i,i,?,1%,3%,-25%
Cc1cn([C@H]2C[C@H](O)[C@@H](/C=C/C(=O)NCc3ccco3)O2)c(=O)[nH]c1=O,i,i,.,0%,.,5%
COC(=O)c1cc(NC(=O)CN(c2ccccc2OC)S(=O)(=O)c2ccccc2)ccc1Cl,i,i,29%,-25%,-2%[9.22 µM],-16%
CCN1C(=O)S/C(=C/c2ccc(Sc3nc4ccccc4[nH]3)o2)C1=O,?,i,?,-12%,1.5µM*,?
CCCCCCCCNc1ccccc1S(=O)(=O)NCc1ccccc1,i,i,5.2µM*,?,-6%,?
CCOC(=O)Cn1c(=NC(=O)c2ccc([N+](=O)[O-])s2)sc2ccccc21,?,4.6µM*,3.7µM*,-4%,?,1%
CCOC(=O)c1cc(C(C)C)sc1NC(=O)COC(=O)CCS(=O)(=O)c1ccccc1,18µM*,i,16%,-5%,?,4%
Cc1c(C(=O)NCc2ccccc2C(F)(F)F)sc(=O)n1Cc1ccc2c(c1)OCO2,?,i,.,-18%,.,2%
CCSc1nnc(-c2ccc(C)cc2)c2ccccc12,?,i,16%,-17%,1%,-20%
NC(=O)C1CCN(c2ncc(-c3cccc(N4CCCCC4)c3)s2)CC1,i,i,.,.,.,.
CC(C)(C)c1csc(NNC(=O)c2ccc(Br)cc2)n1,?,?,?,?,0%,9.2µM*
COc1ccc(-c2nc(C)c(CCNC(=O)c3ccc(F)c(F)c3)s2)cc1,?,i,.,.,.,.
CNC(=S)N(C)/N=C1/C(=O)N(Cc2c(Cl)cccc2Cl)c2ccccc21,?,i,18µM*,-11%,?,-13%
CCOc1ccc(-n2c(SCc3ccccc3)nc3c([nH]c4ccccc43)c2=O)cc1,i,i,.,.,.,.
CC(C)NC(=O)C1(C)CCN1C(=O)Cc1ccc(-c2ccccc2)cc1 (configuration not stated),i,i,.,?,.,?
SMILES,KB-V1 cytotox,KB-3-1 cytotox,MCF10A rerep,HT1080-NT tox,SW480 rereplic,HT1080 IDH1KD tx
CCCCC1(Cc2ccc([N+](=O)[O-])cc2)C(=O)N(c2ccccc2)N(c2ccccc2)C1=O,16µM*,?,?,-19%,14%,?
O=C(Nc1ccc2c(c1)OCCO2)c1ccccc1Cl,i,i,.,-1%,.,3%
COc1cccc(OC)c1-c1cc(CCCc2cc(-c3c(OC)cccc3OC)nc3ccccc23)c2ccccc2n1,?,i,.,.,.,.
Cc1cc2cc(C#N)c(N3CCN(S(C)(=O)=O)CC3)nc2cc1C,18µM*,i,-53%,2%,-2%,-3%
CCOc1ccc(-n2c(N)c(C(=O)NCc3ccco3)c3nc4ccccc4nc32)cc1,?,i,13µM*,?,?,?
COc1ccc(N2CCN(C(=O)c3c(C)oc4ncn(CC(C)C)c(=O)c34)CC2)cc1,i,i,.,.,.,.
CCOC(=O)CNC(=O)Nc1cc(C(=O)NCc2ccccc2OC)ccc1N1CCCC1,i,i,.,.,.,.
Cn1c(=O)[nH]c(=O)c2c1nc(NCc1ccccc1)n2CCCc1ccccc1,12µM*,i,2%,-21%,-3%,1%[9.24 µM]
Cc1cccc(NC(=O)c2cccc3c2C(=O)c2ccccc2-3)c1,6.5µM*,i,22%,5%,-1%,10%
Cc1cc(NC(=O)/C=C/c2cccc(Cl)c2)n(-c2nc3ccccc3[nH]2)n1,?,?,21µM*,-4%,?,-9%
COc1cccc(/C=N/Nc2snc(SC)c2C#N)c1O,16µM*,13µM*,6%,?,5%,?
Cc1ccc(NC(=O)c2ccc(Cl)cc2[N+](=O)[O-])nc1,?,5.8µM*,?,5.8µM*,3.7µM*,4.6µM*
COCCCNC(=O)CC(c1cc(OC)c(OC)c(OC)c1)N1Cc2ccccc2C1=O (configuration not stated),i,i,.,.,.,.
COc1ccc2cc3cc(C(=O)Nc4cc(OC)c(OC)c(OC)c4)oc3nc2c1,i,i,20%,3%,2%,-1%
COc1ccccc1C1C(C#N)=C(N)Oc2c1oc(CO)cc2=O (configuration not stated),i,i,-21%,21%,-26%[1.84 µM],16%
CCOc1ccc(N(Cc2ccc(OC)c(OC)c2)C(=O)c2ccco2)cc1,i,i,-2%,-11%,-5%,-1%
COc1ccc(-c2cc(NC=O)c3ncc(-c4ccc(C(C)=O)cc4)n3c2)cc1OC,?,i,.,16µM*,.,13µM*
COc1ccc(S(=O)(=O)Nc2ccc(Cl)cn2)c(C)c1C,23µM*,i,-2%,1%,-2%,5%
